According to PubChem BioAssay:

assay: plasmodial surface anion channel blockers, osmotic lysis – cell-based, P. falciparum Indochina, OD700, 18 h, primary screen (AID 1157); conditions: P. falciparum Indochina infected erythrocytes, osmotic lysis OD700, 18 h; higher = more signal, called active from +8 up or from −8 down

z-score, inactive:
[N-]=[N+]=Nc1ccccc1C[C@@]1(C(=O)NCC(O)CO)N=C(c2ccc(OCCCO)cc2)O[C@@H]1c1ccccc1 (stereo not given in full) 1.87
C=C(CCCC)/C(=C/C[C@H](OC(=O)c1ccncc1)c1cccc(OCCO)c1)c1cnc2ccccc2c1 1.26
COCCOC(=O)N1C(=O)[C@@]2(c3cc(C#Cc4ccc(OC)cc4)ccc31)[C@H](c1ccc(OCCO)cc1)N1[C@H](c3ccccc3)[C@H](c3ccccc3)OC(=O)[C@H]1[C@@H]2C(=O)NC[C@H](O)c1ccccc1 1.24
CCOC(=O)C1=CC[C@@H](c2ccc(OC)cc2)N(S(=O)(=O)c2ccc(C)cc2)[C@H]1c1ccc(C)cc1 0.68
COCCOC(=O)N1C(=O)[C@@]2(c3cc(C#CCCO)ccc31)[C@H](c1ccc(OCCO)cc1)N1[C@H](c3ccccc3)[C@H](c3ccccc3)OC(=O)[C@H]1[C@@H]2C(=O)N1CCCCCCC1 0.115
COC(=O)[C@@]1(Cc2ccc(F)cc2)[C@H]2c3cc(C(=O)N4CCCC4)n(Cc4cc(F)cc5c4OCOC5)c3C[C@H]2CN1C(=O)c1ccccc1 0.886
C=C(CCCC)/C(=C/C[C@H](OC(=O)c1ccncc1)c1ccc(OCCO)cc1)c1cnc2ccccc2c1 1.31
C=CCOC(=O)[C@@H]1[C@H]2C(=O)O[C@H](c3ccccc3)[C@H](c3ccccc3)N2[C@H](c2ccc(OCCOC(=O)[C@H]3C[C@H]4C(=O)N5CCC[C@H]5C(=O)N4[C@H]3c3cccc(OCCO)c3)cc2)[C@@]12C(=O)Nc1ccc(I)cc12 0.84
COc1ccc([Si](C)(C)[C@H]2[C@H](CC(=O)N3Cc4ccccc4C[C@H]3CO)O[C@@]3(C(=O)N(C)c4c(Br)cc(C)cc43)[C@@H]2C)cc1 1.68
CCCC[C@H]1OB(O)C[C@H]2C1=C(COc1ccccc1)C[C@H]1C(=O)C=CC(=O)[C@H]12 0.134
COCCOC(=O)N1C(=O)[C@@]2(c3cc(C#CCC(C(=O)OC)C(=O)OC)ccc31)[C@H](C(=O)Nc1nc3ccccc3s1)[C@H]1C(=O)O[C@H](c3ccccc3)[C@H](c3ccccc3)N1[C@@H]2c1ccc(O)cc1 0.751
COC(=O)[C@@]1(Cc2ccc(OC)cc2)[C@H]2c3cc(C(=O)N4CCCC4)n(Cc4ccc(Cl)c(C(F)(F)F)c4)c3C[C@H]2CN1C(=O)c1ccccc1 -1.17
Cc1ccc(F)cc1S(=O)(=O)N[C@H]1CCN(Cc2ccc(OC(C)C)cc2)C1 0.526
COCCOC(=O)N1C(=O)[C@@]2(c3cc(C#CCNC(N)=O)ccc31)[C@H](C(=O)Nc1nc3ccccc3s1)[C@H]1C(=O)O[C@H](c3ccccc3)[C@H](c3ccccc3)N1[C@@H]2c1ccccc1OCCO -1.08
CCCCC(O)C1C=CC2C(=O)N(c3ccccc3)C(=O)C2N1Nc1ccc([N+](=O)[O-])cc1 (stereo not given) -1.06
CCCN1C(=O)[C@@]2(c3ccc([N+](=O)[O-])cc3)CC(=O)N(CC34CC5CC(CC(C5)C3)C4)[C@@H]2c2ccc(CO)cc21 -0.312
O=C1C=C(c2ccccc2)C(=O)C2=C1CC([C@H]1Oc3ccccc3S(=O)(=O)N3CCC[C@@H]13)=CC2 0.0841
O=C1[C@H]2C=C(I)[C@H](C[C@@H]2OCCCCCCO)[C@@]12CO2 0.035
N#Cc1ccc(-c2cccc(=O)o2)cc1 0.979
N#Cc1ccc(NN2C(C(O)C3CC=CCC3)C=CC3C(=O)N(c4ccccc4)C(=O)C32)cc1 (stereo not given) 1.14
COC(=O)C(CC#Cc1ccc2c(c1)[C@]1(C(=O)N2)[C@H](c2ccc(OCCO)cc2)N2[C@H](c3ccccc3)[C@H](c3ccccc3)OC(=O)[C@H]2[C@@H]1C(=O)N1CCCCCCC1)C(=O)OC 0.712
COCCOC(=O)N1C(=O)[C@@]2(c3ccccc31)[C@H](c1ccc(O)cc1)N1[C@H](c3ccccc3)[C@H](c3ccccc3)OC(=O)[C@H]1[C@@H]2C(=O)N1CCCCCCC1 0.14
COc1ccc(C(O)C2C=CC3C(=O)N(c4ccccc4)C(=O)C3N2Nc2ccc([N+](=O)[O-])cc2)c2ccccc12 (stereo not given) 1.12
O=C1c2ccccc2[C@@]2(Cc3ccccc3N(Cc3ccccc3)C2=O)[C@H](c2ccc(CO)cc2)N1Cc1ccccc1Cl 0.18
O=C1[C@@H]2[C@@H](CC(COc3ccccc3)=C([C@H](O)CCc3ccccc3)[C@@H]2CO)C(=O)N1Cc1ccccc1 2.05
COCCOC(=O)N1C(=O)[C@@]2(c3cc(C#CCC(C(=O)OC)C(=O)OC)ccc31)[C@H](C(N)=O)[C@H]1C(=O)O[C@H](c3ccccc3)[C@H](c3ccccc3)N1[C@@H]2c1ccc(O)cc1 2.53
CN(C)CCCNC(=O)[C@@]1(C)c2ccccc2C(=O)N(Cc2ccc(OC(F)(F)F)cc2)[C@H]1c1ccc(CO)cc1 0.328
CCCC=C(CCC)[C@@H](NC(=O)OCC(C)C)c1ccc(C(=O)OC)cc1 -1.47
COc1ccc(CCNC(=O)[C@@H]2c3ccccc3C(=O)N(Cc3ccccc3OC)[C@H]2c2ccc(CO)cc2)cc1 -0.0383
CCCC#C[Si](O[C@H](CC)c1cn(Cc2ccccc2)nn1)(C(C)C)C(C)C 0.358
[N-]=[N+]=NCc1ccccc1[C@@H]1OC(c2ccc(OCCCO)cc2)=N[C@]1(Cc1ccccc1N=[N+]=[N-])C(=O)O 0.982
CN(C)CCCNC(=O)[C@@H]1c2ccccc2C(=O)N(Cc2ccccc2C(F)(F)F)[C@H]1c1ccc(CO)cc1 0.64
C=CCNC(=O)[C@H]1[C@@H]2C(=O)O[C@@H](c3ccccc3)[C@@H](c3ccccc3)N2[C@@H](c2ccc(OCCO)cc2)[C@]12C(=O)Nc1ccccc12 0.81
O=C1O[C@@H](c2ccccc2)[C@@H](c2ccccc2)N2[C@@H](c3ccccc3OCCO)[C@]3(C(=O)Nc4ccc(C#CCCO)cc43)[C@@H](C(=O)NC[C@H](O)c3ccccc3)[C@H]12 1.28
C[C@]1(C(=O)O)c2ccccc2C(=O)N(Cc2cc(F)cc(C(F)(F)F)c2)[C@H]1c1ccc(CO)cc1 -0.927
